According to the supplement of paper PMC6555819:

System: VDR:RXRa (NR concentration 270 nM, RXRa partner concentration 90 nM)
Experiment: PBM binding z-score (relative to random genomic background probes); higher = stronger binding; sequences stand for … in GC…GCGATTGACAGCGTAGAATGAAGG
Description: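 Protein-binding microarray (Agilent 4x180K custom design, double-stranded 60-nt probes: 5' GC cap, 34-nt variable region, 24-nt constant primer region; full probe sequence given). Purified or IVT nuclear receptor:RXRα heterodimers (3:1 NR:RXRα, mostly 270:90 nM) or homodimers were incubated for 1 h in PBS with 2% milk and no ligand, then detected with Alexa488 antibodies. Fluorescence from o1-orientation probes (~5 replicates averaged) was converted to z-scores against 500 random hg19 background probes. Variable regions are seed direct-repeat (DR0–DR5) sites, all their single-nucleotide variants and half-site ablations.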

Sequence	PBM binding z-score
TCAGACAGGTGAAGGTATCTCAGGTACGCAGTCG	0.814
CCTACTGGGCCACGATAGGTCATTGATTCAGTGA	1.15
GCTATTTGTTGAAAGGGCAACCGAATGATTCTCG	0.521
CCTACTGGGCCAGAAAGGTCATTGATGCCGATAA	4.91
TCCTGTAGATCAATAGAGGTTAAGAAAGTGCGCT	1.67
GCATATAGGTAATACCAGGTGAAAGTCCGATTGT	-0.00851
ATCTCTAGGTAACCAAGTGCAGTGAATGCCGAAC	1.3
ATCGAAAGGTCGAAGGTGAGGATACCCACCCGAA	2.71
TTATATAGGTAAATGCTAGGTGAAAGTCCGATCT	0.639
ACTATTAGTTGAGACGAGGGCAACCAATAGGTTG	0.987
AGAATGAGGTTAAGATCAGGGGAACAGAATACAT	1.33
TTACCAAGGTGACGGTCGTTGATCCCTCTGTAGA	0.0426
AGTCAAAGTTCACCTAGGTAACGTAAGATATGCT	4.74
TAGCCTAGGTCATTGGGACAGTATAGTACGCATC	2.35
ATCGACAGGTCGTGAGGTGAGTATACAGAAAGGC	1.12
CCAGACAGGTGAAAGGTTACTCAGTCTGGTACGC	2.35
GGAACGAGGCCAAGTTGATAGCAGAGTTTGATGG	-0.548
TCATATAGGTAAACAGGTGAAATTCCGTAAGTTA	1.35
CTCGAAAGGTCGGTTGAGGCGAGTATACGGATAA	0.809
ATACCAAGGTGATCGTGAGGTCGCTGATACTAAC	2.39

Sequence	PBM binding z-score
ATCGAAAGCTCGAGGTGAGTATAGAGAAAGGGAA	-0.459
CAAACTAGGTCAAGAGGTCAAAGACCGCTTCCCG	5.93
CCGAGTATGTTATGGGGCATTCAGGCAACGGTGA	-0.0094
CGTCAAAGTTCAAGGTAACGCAACAGAAAGCAGC	3.67
TCTTGTAGATCAGCAGGTTAACAAAGCTGGCCAA	0.696
TAGACTAGGTCATGGGCCAGTATACCACGCGAAC	1.76
ACTATTAGTTGAGACGAGGGCAACGGATAGGTTG	0.66
TAGCCTGGGTCAGATCGGGCCAGTATACGCTATA	0.452
CTCGAAAGGTTGTGCTCAGGTGAGTATACCAAAC	0.214
GTACCAAGGTGATTAGGTCGTTGATGAGTAGGCG	0.223
CCTTACGGGTCACGAGGTAATAGCACGACGAGCG	4.18
TCTTGTAGATCAACAGGAGGTTAAGAATGATCGA	0.56
CGTCCAAGGTCATAGGCGGTCAGTGAAGACAGAT	4.7
TCATATAGGTAAATGCTAGGTGAAAATCCGATCT	0.793
CGTCCAAGGTCAAAGGCCAGTGAAGAGATGACGG	4.14
ACTTACGGGTCAACGTGGTTATAGCACGCGTATA	4.96
CCTACTGGGCCCAAGGTCATTGATTCCAATGCTC	3
AGAACGAGGTTATTAAGATCAGGGAATTGCGGTC	2.38
CCTAACAGGCCAGGGTCACTCAAGCATTTCGCTT	2.86
AATACAGGGCCATCGTAGGCCAGAGTACGCACAG	-0.126
